Assay outcomes deposited in PubChem by National Center for Advancing Translational Sciences (NCATS).
The list is not random: actives were taken first. Their share in the collection is about 8%.
HCV inh = qHTS Assay for Inhibitors of Hepatitis C Virus (HCV). Huh7.5.1 HCVcc-Cre infection, luciferase reporter, 44 h. Potency, µM (titrated, usually from 41.8 µM), without a hit: at the top dose activity change, negative = inhibition, hits mostly inhibitors. 340,000 tested, 3.4% active. AID 651820, 2012; active = well fitted inhibition curve with a large enough effect; inconclusive = small, poorly fitted or top-dose-only effect, or another doubt; inactive = no such curve, though single readings can be large or run the other way; also: potency is read from the fitted curve at half-maximal effect; % is scaled to controls: 0 for no effect and ±100 for the full control effect
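Seed cells (1,000/well) for 4 h; treat with compound and infect with HCVcc-Cre, moi about 0.5. Incubate 44 h, then detect luciferase activity.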
SARS PLpro yeast = qHTS of Yeast-based Assay for SARS-CoV PLP; S. cerevisiae expressing SARS-CoV PLpro, growth rescue; Potency, µM (top dose mostly 32.9 µM), for the others: top-dose activity, positive = growth rescue, actives largely listed as activators; 330,000 tested, 0.19% active; AID 485353, 2010; calls by dose curve; also: potency is read from the fitted curve at half-maximal effect; 0% is about no effect; nearly all actives have a fitted effect of over 55% in size
MARV entry inh = qHTS for inhibitors of binding or entry into cells for Marburg Virus; Potency, µM (titrated, usually from 37.8 µM), without a hit: at the highest dose activity change, negative = inhibition, most hits filed as inhibitors; AID 540276, 2011; Marburg virus pseudotyped entry inhibition, cell reporter; 300,000 tested, 1.8% active; calls by dose curve; tested in HEK293 cells; also: potency is read from the fitted curve at half-maximal effect; % is scaled to controls: 0 for no effect and ±100 for the full control effect
HCMV inh = qHTS Assay for inhibitors of the human cytomegalovirus (HCMV). HFF cells, HCMV-luciferase reporter, 72 h; active compounds read low. activity change, negative = inhibition, % at 57.5 µM. 410,000 tested, 4.5% active. AID 1259415, 2018; in the data active = activity change below about -60%; inconclusive = no clear call, values can overlap the other calls; inactive = above about -39%; also: % is scaled to controls: 0 for no effect and ±100 for the full control effect
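HFF cells seeded 16 h at 37C, treated with compounds, infected with luciferase-reporter HCMV at MOI 1 PFU/cell; luciferase read at 72 h post infection, normalized to buffer-only and Salinomycin controls.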
FMDV antiviral = High Throughput Screening for Foot and Mouth Disease Virus Antivirals; 410,000 tested, 1.2% active; Potency, µM (doses to about 57.9 µM), inactives show at the highest dose activity change, negative = inhibition, usual class: inhibitors; FMDV antiviral cell-based qHTS; calls by dose curve; tested in HEK293T cells; also: read-out not given here; potency is read from the fitted curve at half-maximal effect; % is scaled to controls: 0 for no effect and ±100 for the full control effect; nearly all actives have a fitted effect of over 45% in size
Lassa entry inh = qHTS for Inhibitors of binding or entry into cells for Lassa Virus; AID 540256, 2011; 300,000 tested, 1.2% active; Lassa virus pseudotype entry inhibition, cell reporter; Potency, µM (titrated, usually from 37.9 µM), inactives show at the top dose activity change, negative = inhibition, hits mostly inhibitors; calls by dose curve; tested in HEK293 cells; also: potency is read from the fitted curve at half-maximal effect; % is scaled to controls: 0 for no effect and ±100 for the full control effect; nearly all actives have a fitted effect of over 50% in size
The depositor's hits bear a star; [ ] = another dose, or the depositor's remark.

How did Cc1cccc(NC(=O)Cn2cc(C(=O)C3CCCCC3)c3ccccc32)c1C do in these assays?
MARV entry inh: inconclusive; HCMV inh: -92.6*; FMDV antiviral: inconclusive; Lassa entry inh: -29.0%[46.1 µM]

Results for Cc1noc(C)c1COc1ccccc1C(=O)NCCc1ccccc1 ?
HCV inh: 3.16µM*; SARS PLpro yeast: 2.8%; MARV entry inh: -10.7%; HCMV inh: -16.5; FMDV antiviral: -16.0%; Lassa entry inh: 7.8%

How did O=C(NN=C1C[C@@H](O)[C@H](O)[C@H]2[C@@H]3C(=O)N(c4cccc(Oc5ccccc5)c4)C(=O)[C@@H]3CC[C@H]12)OCc1ccccc1 do in these assays?
MARV entry inh: 4.0%[14.2 µM]; Lassa entry inh: inconclusive

What do the screens show for `CC(C)CC1C(=O)N(Cc2cn(Cc3ccco3)nn2)CCS(=O)(=O)N1Cc1ccc(-c2cccc(N(C)C)c2)cc1` (stereo unspecified)?
HCMV inh: -100.8*; FMDV antiviral: 0.0%

Results for CC(=O)Nc1ccc(/C=N/NC(=O)c2cc3ccccc3nc2C)cc1 ?
HCV inh: 15.5%; SARS PLpro yeast: 17.2%; MARV entry inh: 7.4%; HCMV inh: -71.8*; FMDV antiviral: -6.0%; Lassa entry inh: inconclusive

How did CCN(CC)c1ccc(NC(=O)CN2C(=O)c3cccnc3Oc3ccccc32)c(C)c1 do in these assays?
HCMV inh: 0.0; FMDV antiviral: 20.4%; Lassa entry inh: -1.8%[46.1 µM]

What do the screens show for `Cc1cccc(CC(=O)NCc2nc3cccnc3n2Cc2ccc(F)cc2)c1`?
HCMV inh: -63.3*; FMDV antiviral: -13.5%; Lassa entry inh: -10.2%[46.1 µM]

What do the screens show for `Cc1ccc2nc(/C(C#N)=C/c3ccc(-c4ccc(F)cc4F)o3)[nH]c2c1`?
HCMV inh: -22.1; FMDV antiviral: -21.6%; Lassa entry inh: -14.0%[46.1 µM]

What do the screens show for `COc1ccc(OC)c(NC(=O)CSC2=NN3CCCC(=O)N=C3S2)c1`?
HCV inh: -21.7%; SARS PLpro yeast: -0.6%; MARV entry inh: 11.5%[46.1 µM]; HCMV inh: 4.4; FMDV antiviral: -25.7%; Lassa entry inh: -35.5%[46.1 µM]

How did S=c1ccss1 do in these assays?
FMDV antiviral: -7.7%

How did CCOC(=O)C1CCN(C(=O)C2COc3ccccc3C2)CC1 (stereo unspecified) do in these assays?
HCMV inh: -23.8; FMDV antiviral: -3.7%; Lassa entry inh: 2.7%[46.1 µM]

What do the screens show for `CCN(CC)CCNC(=O)c1ccc(NC(=O)Cc2cccc3ccccc23)cc1`?
HCV inh: inconclusive; SARS PLpro yeast: -6.6%; MARV entry inh: 11.2µM*; HCMV inh: -23.9; FMDV antiviral: 2.1%; Lassa entry inh: -12.0%[46.1 µM]

What do the screens show for `O=C(c1ccco1)c1cn(CC(=O)N2CCCc3ccccc32)c2ccccc12`?
HCV inh: 11.2µM*; SARS PLpro yeast: -21.0%; MARV entry inh: inconclusive; HCMV inh: 33.3; FMDV antiviral: inconclusive; Lassa entry inh: -2.4%

Results for Cc1ccc(NC(=O)Cn2cc(C(=O)c3ccco3)c3ccccc32)c(C)c1 ?
HCMV inh: -73.5*; FMDV antiviral: -25.4%; Lassa entry inh: inconclusive

How did Cc1cccnc1-n1c(-c2ccco2)nc2ccccc2c1=O do in these assays?
HCV inh: 7.1%; SARS PLpro yeast: 9.4%; MARV entry inh: -1.0%[46.1 µM]; HCMV inh: 15.9; FMDV antiviral: -7.0%; Lassa entry inh: 0.4%

How did CCN(CC)S(=O)(=O)c1ccc2c(c1)c(=O)c(C(=O)N1CCN(c3cc(Cl)ccc3C)CC1)cn2C do in these assays?
MARV entry inh: -14.6%[46.1 µM]; HCMV inh: 7.5; FMDV antiviral: -19.4%; Lassa entry inh: 3.2%[46.1 µM]

What do the screens show for `COc1cc(N2CCC(O)CC2)ccc1Nc1cc(Nc2ccccc2S(=O)(=O)C(C)C)c2cc[nH]c2n1`?
HCMV inh: -35.8

Results for O=C(c1c[nH]cc1-c1ccccc1)c1cccc2ccccc12 ?
HCV inh: -26.1%; SARS PLpro yeast: -3.6%; MARV entry inh: 11.6µM*; HCMV inh: 6.3; FMDV antiviral: -21.0%; Lassa entry inh: -16.5%

Results for COc1ccc(-c2cccc(-c3cc(=O)oc4cc(OC)cc(OC)c34)c2)cc1 ?
HCV inh: inconclusive; SARS PLpro yeast: 10.7%; HCMV inh: -73.2*; FMDV antiviral: -26.4%

Results for Cc1cc(C(=O)Nc2cccc3ccccc23)n(-c2ccccc2)n1 ?
HCV inh: -6.2%; SARS PLpro yeast: -2.8%; MARV entry inh: -7.7%[46.1 µM]; HCMV inh: 89.1; FMDV antiviral: -11.6%; Lassa entry inh: -28.7%[46.1 µM]

How did CCOC(=O)C1CCCCN1S(=O)(=O)c1cc2c(cc1C)NC(=O)CO2 (stereo unspecified) do in these assays?
HCV inh: -28.1%; SARS PLpro yeast: 1.3%; HCMV inh: inconclusive; FMDV antiviral: -20.1%

What do the screens show for `COc1ccc2nc(NC(=O)c3cc(=O)c4cc(C)cc(C)c4o3)sc2c1`?
MARV entry inh: inconclusive; HCMV inh: -15.5; FMDV antiviral: -4.0%; Lassa entry inh: -2.3%[46.1 µM]

Results for COc1cccc(NC(=S)NC2CC(C)(C)NC(C)(C)C2)c1 ?
HCV inh: 5.6%; SARS PLpro yeast: 2.6%; MARV entry inh: 0.0%; HCMV inh: 47.2; FMDV antiviral: -19.6%; Lassa entry inh: 15.8%

Results for Nc1ccc(C(=O)OCc2nc3c(ccc4ccccc43)[nH]2)cc1 ?
HCV inh: inconclusive; SARS PLpro yeast: -13.6%; MARV entry inh: inconclusive; HCMV inh: -34.7; FMDV antiviral: 8.6%; Lassa entry inh: 8.91µM*

What do the screens show for `COc1ccc2c(c1)C13CCCC[C@@H]1C(C2)N(C)CC3` (stereo partly specified)?
HCV inh: inconclusive; SARS PLpro yeast: -0.7%; HCMV inh: -25.9; FMDV antiviral: -13.6%

What do the screens show for `CCOC(=O)N1CCN(c2nc(-c3cccs3)nc3ccccc23)CC1`?
HCV inh: inconclusive; SARS PLpro yeast: -12.1%; MARV entry inh: inconclusive; HCMV inh: inconclusive; FMDV antiviral: -20.2%; Lassa entry inh: inconclusive

What do the screens show for `COc1ccc(N(C)S(=O)(=O)c2cccc(C(=O)Nc3ccc4c(c3)OCCO4)c2)cc1`?
HCV inh: 10µM*; SARS PLpro yeast: -1.6%; MARV entry inh: 10µM*; HCMV inh: 97.2; FMDV antiviral: -10.5%; Lassa entry inh: inconclusive

What do the screens show for `N#CC(c1ccccc1O)N1N=C(c2ccccc2)CC1c1ccccc1` (stereo unspecified)?
HCV inh: inconclusive; SARS PLpro yeast: -1.1%; HCMV inh: -60.7*; FMDV antiviral: 37.3%
